Results filed as inconclusive are left out. Where a call stands in place of a potency, no number is given. The source made the active and inactive calls. The call rests on the fitted dose curve. Positions of bridges follow the written chain, without caps; N, C: chain ends. Non-standard residues stand in square brackets, D forms with d. Residues, ends and D or L forms follow the SMILES beside them. *: point of attachment. X1 = CC[C@@H](C)[C@@H](N)C1=N[C@H](C(=O)*)CS1; d(aIle) = CC[C@H](C)[C@@H](N)C(=O)O; dOrn = NCCC[C@@H](N)C(=O)O
Assay: qHTS assay to identify small molecule antagonists of the estrogen receptor alpha (ER-alpha) signaling pathway using the BG1 cell line (AID 743080);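 further: BG1 cells stimulated with 17beta-estradiol alongside compound; nearly all actives have a fitted effect of over 25% in size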
Conditions: BG1Luc4E2 ERE-luciferase antagonist mode, luminescence; series mostly up to 70.3 µM
In short: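 Endogenous full-length ER-alpha in BG1-Luc-4E2 cells drives a stably integrated 4×ERE luciferase gene; compounds were tested against 17beta-estradiol over 21.5 h, with luminescence and multiplexed viability fluorescence recorded.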

Q: Which Potency does the source give for C/C(=C\C(=O)OCCCCCCCCC(=O)O)C[C@@H]1OC[C@H](C[C@@H]2O[C@H]2[C@@H](C)[C@H](C)O)[C@@H](O)[C@H]1O here?
A: inactive

Q: Which Potency does the source give for CC(C)[C@H](NC(=O)[C@H](CC(=O)O)NC(=O)[C@H](CCCCN)NC(=O)[C@@H](N)CCCN=C(N)N)C(=O)N[C@@H](Cc1ccc(O)cc1)C(=O)O (H-RKDVY-OH) here?
A: inactive

Q: With NC(=O)[C@@H]1CCCN1C(=O)[C@H](Cc1cnc[nH]1)NC(=O)[C@@H]1CCC(=O)N1 as the molecule, how does the Potency read?
A: inactive

Q: For CC[C@H]1OC(=O)[C@H](C)C(=O)[C@H](C)[C@@H](O[C@@H]2O[C@H](C)C[C@H](N(C)C)[C@H]2O)[C@](C)(OC)C[C@@H](C)C(=O)[C@H](C)[C@H]2N(CCCCn3cnc(-c4cccnc4)c3)C(=O)O[C@]12C, which Potency is on record?
A: inactive

Q: Which Potency does the source give for C[N+](C)(C)CCOP(=O)(O)OP(=O)([O-])OC[C@H]1O[C@@H](n2ccc(N)nc2=O)[C@H](O)[C@@H]1O here?
A: inactive

Q: With Cc1cnc(C(=O)O)c[n+]1[O-] as the molecule, how does the Potency read?
A: inactive

Q: Which Potency does the source give for C=CC1=C(C(=O)O)N2C(=O)[C@@H](NC(=O)/C(=N/OCC(=O)O)c3csc(N)n3)[C@H]2SC1 (stereo in doubt) here?
A: inactive

Q: With O=P(O)(O)C(O)(Cn1ccnc1)P(=O)(O)O as the molecule, how does the Potency read?
A: inactive

Q: With C=CC[N+]1([C@H]2C[C@H]3[C@@H]4CC[C@H]5C[C@H](O)[C@@H](N6CCOCC6)C[C@]5(C)[C@H]4CC[C@]3(C)[C@H]2OC(C)=O)CCCC1 as the molecule, how does the Potency read?
A: inactive

Q: For CC[C@@H](C)[C@@H](N)C1=N[C@H](C(=O)N[C@@H](CC(C)C)C(=O)N[C@@H](CCC(=O)O)C(=O)N[C@@H](C(=O)N[C@@H]2CCCCNC(=O)[C@@H](CC(N)=O)NC(=O)[C@@H](CC(=O)O)NC(=O)[C@@H](Cc3cnc[nH]3)NC(=O)[C@@H](Cc3ccccc3)NC(=O)[C@@H]([C@H](C)CC)NC(=O)[C@@H](CCCN)NC2=O)[C@@H](C)CC)CS1 (X1-LE[d(aIle)][dK][dOrn][dI][dF][dH][dD][dN]; lactam 4-C), which Potency is on record?
A: inactive
